SW480 rereplic = DNA re-replication induction in SW480 cells; SW480 DNA re-replication, Hoechst DNA content imaging, 48 h; Potency, µM (titrated, usually from 46.1 µM), without a hit: at the highest dose re-replication activation, hits mostly activators; 340,000 compounds, 1.8% hits; further: % of control where 0% means no effect; nearly all actives have a fitted effect of over 55% in size
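Cells (250 per well) received 23 nL compound or DMSO by pin tool and were kept 48 hr at 37 C, 5% CO2. Nuclei were then stained with Hoechst for 40 min and scanned for DNA content.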
HT1080-NT tox = kills 2HG-producing HT-1080-NT fibrosarcoma cells; 360,000 compounds, 1.6% hits; AID 686970; HT-1080-NT fibrosarcoma viability, CellTiter-Glo ATP luminescence, 48 h; Potency, µM (titrated, usually from 46.1 µM), for the others: at the highest dose activity, negative = less viability, most hits filed as cytotoxic;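 further: NT is the 2HG producing partner of a matched IDH1 knockdown line; 0% = DMSO-treated cells and -100% = media-only wells without cells; nearly all actives have a fitted effect of over 55% in size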
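Luminescent CellTiter-Glo readout after 48 hours of compound exposure at 37 degrees C defined viability of HT-1080-NT cells. Activity was normalized to DMSO wells and cell-free media wells; concentration-response curves were fitted and assigned curve classes.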
MCF10A rerep = DNA re-replication induction in MCF 10a cells; MCF 10A DNA re-replication, Hoechst nuclear intensity, 48 h; Potency, µM (series often up to 46.1 µM), for inactives: at the highest dose activity, positive = re-replication, most hits filed as activators; 350,000 compounds, 2.9% hits; AID 624296; further: % of control where 0% means no effect; nearly all actives have a fitted effect of over 50% in size
KB-V1 MDR tox = KB-V1 MDR subline cytotoxicity. KB-V1 MDR cells viability, CellTiter-Glo, 72 h. Potency, µM (top dose mostly 46.1 µM), hits mostly cytotoxic. 400,000 compounds, 3.4% hits. AID 1347076; further: on the % scale 0 is the no-effect control and ±100 the full control effect; nearly all actives have a fitted effect of over 60% in size
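Readout: CellTiter-Glo luminescence, 10 min after addition. Cells: KB-V1 MDR subline, 72 h at 37 degrees C with compound. Analysis: corrected, normalized data fitted to concentration-effect curves.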
KB-3-1 cytotox = kills parental KB-3-1 adenocarcinoma cells | KB-3-1 viability, CellTiter-Glo ATP luminescence, 72 h | Potency, µM (series often up to 46.1 µM), actives largely listed as cytotoxic | 400,000 compounds, 1.4% hits | AID 1347075; further: on the % scale 0 is the no-effect control and ±100 the full control effect; nearly all actives have a fitted effect of over 60% in size
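Parental KB-3-1 adenocarcinoma cells in phenol-red-free DMEM with 10% FBS were pin-treated with compounds at several concentrations, incubated 72 h at 37 °C, and viability read by CellTiter-Glo luminescence; concentration-effect curves were fitted after normalization.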
HT1080 IDH1KD tx = HT-1080 IDH1 knockdown cell toxicity (counter line). HT-1080 IDH1 knockdown viability, ATP luminescence, 48 h. Potency, µM (highest dose often 46.1 µM), for the others: at the highest dose activity, negative = toxicity, most hits filed as cytotoxic. 360,000 compounds, 2% hits. AID 686971;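 further: 0% = DMSO wells and -100% = cell-free medium wells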
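Luminescent ATP read-out (CellTiter-Glo, 10 min at room temperature) after 48 h compound exposure at 37 °C gave viability of IDH1-knockdown HT-1080 cells. Activity was normalised to DMSO and cell-free wells, then fitted as concentration-response curves.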
* = called active by the depositor; i = inactive; ? = inconclusive; . = no result shown; ! = not confirmed by another sample; [ ] = another dose, or the depositor's remark. An excerpt weighted towards active compounds, which were near 7.9% of everything screened. The call rests on the fitted dose curve; in most records, active means well fitted curve in the direction sought with a large enough effect; inconclusive means small, poorly fitted or top-dose-only effect, or another doubt; inactive means no such curve, though single readings can be large; an effect the other way counts as inactive or inconclusive. Potency means the concentration at half of the fitted maximal effect.

SMILES	SW480 rereplic	HT1080-NT tox	MCF10A rerep	KB-V1 MDR tox	KB-3-1 cytotox	HT1080 IDH1KD tx
O=C(Cn1cnc2c(oc3ccccc32)c1=O)Nc1ccccc1C(F)(F)F	.	.	.	i	i	.
COc1ccc(CNC(=O)CCc2c(C)nc3nc(CNC(=O)OC(C)(C)C)nn3c2C)cc1	.	.	.	?	i	.
O=C(CSc1ccccc1F)NCC(c1ccco1)N1CCCCC1 (stereo not given)	.	10%	.	?	i	3%
O=C(/C=C/c1ccccc1)N1CCC(c2ccccc2)C1 (stereo not given)	-32%	16%	-8%	21µM*	i	21%
CCc1nn(C(C)C(=O)N2CCN(c3cccc(C(F)(F)F)c3)CC2)c(=O)c2cc3occc3n12 (stereo not given)	.	.	.	8.2µM*	13µM*	.
COC(=O)C1Cc2c([nH]c3ccccc23)C2(CCN(Cc3ccccc3)CC2)N1 (stereo not given)	20%	18µM*	25%	?	i	18µM*
Nc1ccn(C2OC(COP(=O)(O)O)C(O)C2O)c(=O)n1 (stereo not given)	0.65µM*	-3%	?	?	?	-17%
COC(=O)c1ccc(COc2ccccc2/C=C(\C#N)C(=O)Nc2ccc(C)cc2C)cc1	15%	23%	?	?	i	?
O=C(Nc1ccc(F)c(F)c1)c1cnn2c1NC(=C1CC1)C=C2C(F)(F)F	.	.	.	i	?	.
CCC(C)c1ccc(NC(=O)Nc2cnccn2)cc1 (stereo not given)	3.3µM*	?	5.8µM*	?	3.3µM*	8.2µM*
O=C(c1ccccc1Cl)N1CCN(S(=O)(=O)c2cccs2)CC1	5%	9%	0%	i	i	1%
O=S(=O)(Nc1ccccc1N1CCCCC1)c1ccc(Cl)s1	-1%	-11%	3%	i	13µM*	-1%
CC(C)(C)C1CCc2onc(C(=O)Nc3ccc(F)cc3F)c2C1 (stereo not given)	0%	-1%	-2%	23µM*	i	4%
Cc1ccc2nc3c(cc(C(=O)NC4CCCCC4)c(=N)n3C3CCCCC3)c(=O)n2c1	18µM*	1%	?	?	?	?
Cc1ccc(NS(=O)(=O)c2ccc3c(c2)NC(=O)CCS3)c(Br)c1	6%	-29%	0%	23µM*!	?	-26%
O=C(c1ccco1)N1CCN(c2nnc(-c3ccccc3)c3ccccc23)CC1	-2%	-1%	-4%	16µM*	i	-7%
Cc1noc(C)c1CSc1nc2ccccc2c(=O)n1-c1ccc(Cl)cc1	?	10µM*	?	23µM*	?	7.1µM*
CCOc1ccccc1CNC(=O)c1cc2c(=O)n(Cc3cccnc3)ccc2nc1C	.	.	.	i	i	.
Cc1ccc(-c2cc(-c3ccc(F)cc3)c(C#N)c(N)n2)o1	21µM*	-17%	4.1µM*	i	i	?
CCOC(=O)N1CCN(Cc2cc(Cl)c3cccnc3c2O)CC1	4.6µM*	5.8µM*	?	i	?	3.3µM*
CCOC(=O)c1cnc2ccc(OC(F)(F)F)cc2c1Nc1ccccc1C(=O)O	.	.	.	i	i	.
COc1ccc(NC(=O)Nc2ccccc2C(N)=O)cc1OC	0%	4%	4%	i	i	-15%
Cc1cc(N2CCN(C)CC2)nc2ccc(NC(=O)Nc3ccccc3Br)cc12	.	.	.	?	i	.
Cn1nccc1NS(=O)(=O)c1ccc(NC(=O)C(F)(F)F)cc1	2.9µM*	21%	5%	i	i	20%
CCOc1ccc(/C=N/NC(=O)c2[nH]ncc2Br)c(O)c1	?	7.3µM*	?	?	i	5.2µM*
SMILES	SW480 rereplic	HT1080-NT tox	MCF10A rerep	KB-V1 MDR tox	KB-3-1 cytotox	HT1080 IDH1KD tx
Cc1cccc(Nc2nc(N)nc(CN3CCC(C(N)=O)CC3)n2)c1C	-3%	13%	0%	i	i	13%
CCOc1ccc(OCC)c(NC(=O)c2nnn(CC(=O)Nc3cc(C)cc(C)c3)c2N)c1	?	?	18µM*	i	i	21µM*
O=C(Cn1cccc1C(=O)c1ccccc1)NCc1ccccc1	2%	19%	10%	23µM*	i	7%
O=C(NNc1ccc([N+](=O)[O-])cn1)Nc1ccc(N=Nc2ccccc2)cc1	5%	-5%	14%	i	i	-13%
CN(C)c1nc(NCc2ccccc2)nc(N/N=C/c2ccc3c(c2)OCO3)n1	26%	-17%	23µM*	?	i	-25%
CCOC(=O)C1CCN(C(c2ccccc2)c2c(O)cc(C)n(Cc3ccco3)c2=O)CC1 (stereo not given)	.	.	.	i	i	.
NC(=O)COc1ccc(C(=O)/C=C2/C(=O)Nc3ccccc32)cc1	23µM*	-26%	?	i	i	?
Cc1[nH][nH]c(=O)c1C(c1ccc(-c2ccc(C(=O)O)cc2)o1)c1c(C)[nH][nH]c1=O	2%	1%	-8%	i	i	-6%
Cc1cccc(Cn2nnc3c(=O)[nH]c(C4CCCN(C(=O)c5ccccc5Cl)C4)nc32)c1 (stereo not given)	.	.	.	i	i	.
CC1(C)CC(=O)C2=C(C1)N(c1ccccc1)C(N)=C(C#N)C2c1ccccc1 (stereo not given)	-2%	5%	7%	i	i	2%
Cc1cc(C)c(NC(=O)CN(C2CCCCC2)C2CCCCC2)c(C)c1	1.8µM*	4%	3.7µM*	?	i	4%
COc1ccc(-n2c(SCC(=O)NCC3CCCO3)nc3n[nH]c(C)c3c2=N)cc1 (stereo not given)	1%	-7%	14%	i	i	-4%
COc1ccc(O)c(-c2nc(N)nc(N)n2)c1	?	-13%	7.3µM*	i	?	-10%
CCN1CCCC1CNCc1ccc(OCc2ccc(Cl)nc2)c(OC)c1 (stereo not given)	23%	3%	5.8µM*	i	i	-16%
CC(C)OCc1cc(CN2CCN(c3ccccc3)CC2)c(O)c2ncccc12	.	.	.	6.5µM*	?	.

Source: PubChem BioAssay
